A short description of experiment [1]: CCTE_Shafer_MEA_dev_burst_duration_mean: CCTE's Neural Network Formation Assay for Mean Burst Duration, Shafer Lab (AID 2284045).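 On AC50: curve fitted for loss meaning shorter burst duration than DMSO.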 The gist of the method: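 Network-formation assay in primary rat cortical neurons; treatment spans twelve days of development. Mean burst duration per well is integrated by trapezoidal AUC and fitted in the loss-of-signal direction against DMSO baseline.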

Experiment [2] can be described thus: CCTE_Shafer_MEA_dev_interburst_interval_mean: CCTE's Neural Network Formation Assay for Mean Interburst Interval, Shafer Lab (AID 2284046).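 Further: well-mean interburst interval of bursting electrodes as AUC over four recording days; curve fitted for decrease in interburst interval relative to DMSO.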 The gist of the method: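 Network formation assay in primary rat cortical cultures, exposed from DIV 0 to 12. Mean interburst interval per well, integrated as AUC over four recordings.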
Experiment [3] is described as follows: CCTE_Shafer_MEA_dev_inter_network_spike_interval_mean: CCTE's Neural Network Formation Assay for Mean Inter-network Spike Interval, Shafer Lab (AID 2284047).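 On AC50: potency for a decrease in mean inter-network spike interval below DMSO.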 An outline of the steps:
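Compound was given at plating to primary rat cortical neurons and renewed with full medium changes on DIV 5 and 9. Extracellular activity was recorded on days 5, 7, 9, 12; AUC values were fitted for loss relative to DMSO control.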

Experiment [4] is described as follows: CCTE_Shafer_MEA_dev_network_spike_number: CCTE's Neural Network Formation Assay for Number of Network Spikes, Shafer Lab (AID 2284048).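 Further: synchronized bursts across electrodes counted on days 5 7 9 12 and integrated as AUC.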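 On AC50: fit as a loss of signal meaning fewer network spikes than DMSO.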 An outline of the steps: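 Extracellular recordings from 16-electrode wells track network formation in rat cortical cultures under continuous treatment from plating. The endpoint is network spike number, expressed as AUC across DIV 5–12 relative to DMSO vehicle.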

Experiment [5] is described as follows: CCTE_Shafer_MEA_dev_network_spike_peak: CCTE's Neural Network Formation Assay for Mean Number of Electrodes in Network Spike, Shafer Lab (AID 2284049).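 On AC50: fitted for loss of signal meaning fewer electrodes in network spikes than DMSO.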 An outline of the steps:
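Continuous 12-day exposure of rat cortical cultures, starting at plating, on MEA plates. Endpoint: electrodes participating in network-spike peaks, AUC across DIV 5–12, DMSO as negative control.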

A short description of experiment [6]: CCTE_Shafer_MEA_dev_spike_duration_mean: CCTE's Neural Network Formation Assay for Mean Spike Duration, Shafer Lab (AID 2284051).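 Further: mean network spike duration pooled as area under curve over DIV 5 to 12 recordings.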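 On AC50: potency for a decrease in mean network spike duration versus DMSO.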 An outline of the steps: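 With DMSO as baseline, loss of mean network spike duration was scored from extracellular recordings of rat cortical neurons on MEA plates. Exposure spanned plating to DIV 12; the four recording days were collapsed into one AUC value.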

The nature of experiment [7]: CCTE_Shafer_MEA_dev_network_spike_duration_std: CCTE's Neural Network Formation Assay for Standard Deviation of Network Spike Duration, Shafer Lab (AID 2284052).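 Further: area under curve of spike duration SD across recording days 5 to 12; hits are decreases in network spike duration SD versus DMSO vehicle.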 The gist of the method:
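Developing networks of rat cortical neurons were exposed over twelve days in vitro on 48-well MEA plates. Trapezoidal AUC of recordings (DIV 5–12) was analysed for signal loss relative to DMSO vehicle.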

The nature of experiment [8]: CCTE_Shafer_MEA_dev_per_network_spike_spike_number_mean: CCTE's Neural Network Formation Assay for Mean Number of Spikes in a Network Spike, Shafer Lab (AID 2284053). The gist of the method: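 First, rat cortical cells (1.5 x 10^5/well) were seeded onto MEA wells; second, dosing began at plating and was refreshed on DIV 5 and 9; finally, network-spike spike counts across DIV 5–12 were summarized as AUC.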

Experiment [9] can be described thus: CCTE_Shafer_MEA_dev_per_network_spike_spike_percent: CCTE's Neural Network Formation Assay for Percent of Spikes in a Network Spike, Shafer Lab (AID 2284054). An outline of the steps:
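Developing networks of rat cortical neurons are dosed at day 0 and recorded extracellularly four times up to day 12. The endpoint is the area under the curve of percent spikes in network spikes, fitted in the negative direction relative to DMSO.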

The nature of experiment [10]: UKN5_HCS_SBAD2_cell_viability: Viability Assessment in the University of Konstanz (UKN) Leist Lab Neurite Outgrowth Assay in human iPSC-derived immature Dorsal Root Ganglia Neurons (UKN5) (AID 2284056). The gist of the method: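 iPSC-derived immature peripheral neurons (SBAD2) seeded on Matrigel with CHIR99021, SU5402 and DAPT, dosed 1 h later for 24 h. Viability from Hoechst H-33342 and calcein-AM live staining, high-content imaging; bidirectional fit versus DMSO.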

Experiment [11] is described as follows: CCTE_Shafer_MEA_dev_LDH: CCTE's Lactate Dehydrogenase Assay for Cytotoxicity in the Neural Network Formation Assay, Shafer Lab (AID 2284068; active means hit-call score of the fitted dose curve at least 0.9, where 1 is the maximum;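 further: exposure for twelve days from plating with re-dosing on DIV 5 and 9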). An outline of the steps:
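Developing rat cortical networks on MEA plates are exposed to compound for 12 days from plating. LDH activity is measured spectrophotometrically, with DMSO as baseline.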

Experiment [12] is described as follows: UKN5_HCS_SBAD2_neurite_outgrowth: University of Konstanz (UKN) Leist Lab Neurite Outgrowth Assay in human iPSC-derived immature Dorsal Root Ganglia Neurons (UKN5) (AID 2284070). The conditions noted are these: actives raise or lower the signal. The gist of the method:
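Neurite area from calcein-AM high-content images after 24 h exposure (staining included), with H-33342 for viability, fitted both directions against DMSO. Cells: thawed immature SBAD2 peripheral neurons, 100.000 cells/cm2, with CHIR99021, SU5402, DAPT; dosing 1 h after seeding.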

A short description of experiment [13]: CCTE_Shafer_MEA_dev_AB: CCTE's Alamar Blue Assay for Cytotoxicity in the Neural Network Formation Assay, Shafer Lab (AID 2284083; active means hit-call score of the fitted dose curve at least 0.9, where 1 is the maximum;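 further: resazurin reduction fluorescence as viability of cultured neurons; twelve days of exposure from plating with re-dosing on DIV 5 and 9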). An outline of the steps: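 Cytotoxicity companion to the developmental MEA: primary rat cortical neurons, 12-day exposure starting day 0, compound refreshed DIV 5 and 9; resazurin fluorescence, fitted against DMSO vehicle.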
In general terms: The colour change of resazurin is a common sign of viable cells or microbes.

Experiment [14] is described as follows: CCTE_Shafer_MEA_acute_LDH: CCTE's Lactate Dehydrogenase Assay for Cytotoxicity in the Neural Acute Assay, Shafer Lab (AID 2284086; active means hit-call score of the fitted dose curve at least 0.9, where 1 is the maximum;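 further: active means LDH release rises above DMSO vehicle level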). An outline of the steps: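 LDH released during 40 min compound exposure of primary rat cortical cultures, quantified by absorbance at 490 nm in collected medium. Fitting direction positive versus DMSO vehicle.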
A short description of experiment [15]: CCTE_Shafer_MEA_dev_mutual_information_norm: CCTE's Neural Network Formation Assay for Mutual Information Normalization, Shafer Lab (AID 2284091).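 On AC50: mutual information between electrodes summarised as area under curve across four recording days; potency is for a decrease in mutual information relative to DMSO.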 An outline of the steps: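 Exposure of primary rat cortical neurons began at plating and ran to DIV 12, with full media and treatment renewal after DIV 5 and 9 recordings. Mutual information AUC (DIV 5–12) was analysed for loss versus DMSO.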

Experiment [16] in a line: CCTE_Shafer_MEA_dev_correlation_coefficient_mean: CCTE's Neural Network Formation Assay for Mean Correlation Coefficient, Shafer Lab (AID 2284093).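 On AC50: well mean pairwise spike train correlation integrated as AUC over recording days 5 to 12; potency fitted for loss of correlation relative to DMSO vehicle wells.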 An outline of the steps: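 Extracellular firing from rat cortical networks on 48-well MEAs, DMSO-referenced, negative fitting direction. Compound present from plating to DIV12; mean pairwise correlation per well integrated over DIV5–12 recordings by trapezoidal AUC.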

In another experiment the test system is DIO2 (gene 1734). The experiment in a line: CCTE_GLTED_hDIO2: CCTE's human Deiodinase 2 (DIO2) Inhibition Assay, Great Lakes Toxicology and Ecology Division (GLTED) Lab (AID 2284050; active means hit-call score of the fitted dose curve at least 0.9, where 1 is the maximum). The gist of the method: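 Iodide released by human deiodinase 2 over 3 h with test chemical, measured spectrophotometrically via Sandell-Kolthoff cerium/arsenic reaction. Run n=3; inhibition referenced to DMSO.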

In the next experiment the test system is DIO3 (gene 1735). The experiment in a line: CCTE_GLTED_hDIO3: CCTE's human Deiodinase 3 (DIO3) Inhibition Assay, Great Lakes Toxicology and Ecology Division (GLTED) Lab (AID 2284055; active means hit-call score of the fitted dose curve at least 0.9, where 1 is the maximum;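 further: potency is for inhibition seen as loss of released iodide signal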). The gist of the method:
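Inhibition is read as reduced iodide release, measured spectrophotometrically by the Sandell-Kolthoff cerium/arsenic reaction. Adenovirus-expressed human DIO3 enzyme is exposed to chemical for 3 h, n=3 plates. Iodinated chemicals, nitrite, iron or thiocyanate may interfere.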

Experiment [17] in a line: UKN2_HCS_IMR90_neural_migration: University of Konstanz (UKN) Leist Lab Neural Crest Cell Migration Assay in human induced IMR90 Pluripotent Stem Cells (UKN2) (AID 2284204). The conditions noted are these: actives raise or lower the signal. An outline of the steps: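 Using a 96-well stopper format with PLO/laminin/fibronectin coating, neural crest cells from iPSC migrate in cytokine-supplemented N2-S medium; after 24 h, chemicals are applied for a further 24 h, then cells are imaged after dye staining.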

“And” between values parts separate entries of the source, which are not always exact repeats. Equal values may be shown once. Results filed as inconclusive are left out. The source made the active and inactive calls. How the source made its calls, unless noted: active means hit-call score of the fitted dose curve at least 0.9, where 1 is the maximum; inactive means score below 0.9.

Regarding `CSC1=N[C@@](C)(c2ccccc2)C(=O)N1Nc1ccccc1`, the outcome in experiment [1], in [2], in experiment [3], in experiment [4], in [5] and in experiment [6] was inactive. Moreover, the result in [7], in experiment [8], in experiment [9], in experiment [10], in [12] and in experiment [13] was inactive. The compound was called inactive in experiment [14], in [15] and in experiment [16]. Also, in experiment [11], the concentration at half-maximal activity (AC50) was 15 µM (active).

Take `CC1=NNC(=O)N(/N=C/c2cccnc2)C1`: the AC50 in experiment [1] is 24.8 µM (active). Besides, the outcome in [2], in experiment [3], in experiment [4], in [5], in [6] and in experiment [7] was inactive. Moreover, the compound was classed as inactive in experiment [8], in experiment [9], in experiment [11], in experiment [13], in experiment [14] and in experiment [15]. Moreover, in experiment [16], the result was inactive.

Consider `C=C(C)[C@H]1Cc2c(ccc3c2O[C@@H]2COc4cc(OC)c(OC)cc4[C@@H]2C3=O)O1`, for which the half-maximal activity concentration (AC50) in [1] is 29.8 nM (active) and 31 nM (active); in experiment [2], 41.4 nM (active) and 31.6 nM (active); in experiment [3], 20.1 nM (active) and 26.2 nM (active); in [4], 14 nM (active) and 10.7 nM (active); in experiment [5], 24.9 nM (active) and 16.5 nM (active); in experiment [6] it was 35.4 nM (active) and 21.1 nM (active). The AC50 in experiment [7] was 27.7 nM (active) and 14.6 nM (active); in experiment [8] it was 14.5 nM (active); in [9] it was 16.8 nM (active) and 13.3 nM (active); in the experiment with DIO3 (gene 1735) it was 2.39 µM (active); in experiment [11] it was 16.4 nM (active) and 15.4 nM (active); in experiment [13], 38.4 nM (active) and 57.1 nM (active). For the same compound, the concentration at half-maximal activity (AC50) in experiment [15] is 7.09 nM (active); in experiment [16], 14.5 nM (active) and 16.1 nM (active). Besides, the compound was called inactive (in the experiment on DIO2 (gene 1734); in experiment [14]).

On to `CON=C(C(=O)OC)c1ccccc1CON=C(C)c1cccc(C(F)(F)F)c1`, for which the AC50 was 674 nM (active) and 995 nM (active) in experiment [1]; 1.32 µM (active) and 798 nM (active) in experiment [2]; 969 nM (active) and 1.72 µM (active) in experiment [3]; 632 nM (active) and 884 nM (active) in experiment [4]; 871 nM (active) and 742 nM (active) in experiment [5]; 603 nM (active) and 625 nM (active) in experiment [6]. For the same compound, the concentration at half-maximal activity (AC50) in experiment [7] was 642 nM (active) and 886 nM (active); in [8], 697 nM (active) and 542 nM (active); in [9], 981 nM (active) and 686 nM (active); in [11], 326 nM (active) and 299 nM (active); in experiment [13] it was 1.26 µM (active) and 437 nM (active); in [15] it was 671 nM (active) and 812 nM (active). Further, the AC50 is 941 nM (active) and 501 nM (active) in [16]; 15.2 µM (active) in experiment [17]. Moreover, the call in experiment [14] was inactive.

The term AC50 denotes the midpoint of the concentration-response curve, whichever way the signal moves.
